# Columns and labels:
# Format in all cases: functional
# [1] = test system: Plasmodium falciparum; assay: GSK_TCMDC: Inhibition of Plasmodium falciparum 3D7 in whole red blood cells, using parasite LDH activity as an index of growth. Test compounds present at 2uM
# [2] = test system: Plasmodium falciparum; assay: GSK_TCMDC: Inhibition of Plasmodium falciparum Dd2 in whole red blood cells, using parasite LDH activity as an index of growth. Test compounds present at 2uM
# [3] = test system: HepG2; assay: GSK_TCMDC: Percent inhibition of human HepG2 cell line. Test compounds present at 10uM.
SMILES,Inhibition [1] [%],Inhibition [2] [%],Inhibition [3] [%]
O=C(Cn1c(CCc2cccc(F)c2F)nc(=O)c2ccccc21)N(Cc1ccc(-c2ccc(C(F)(F)F)cc2)cc1)C1CCN(C2CCSCC2)CC1.O=C(O)C(O)C(O)C(=O)O,99,93,97
CCCCOc1cc(OC)c2ccccc2c1CCNCCCCNCCc1c(OCCCC)cc(OC)c2ccccc12.CS(=O)(=O)O,82,82,100
Cl.O=C1Nc2ccc3ncccc3c2/C1=C/Nc1ccc(N2CCN(CCO)CC2)cc1,86,55,34
CCCCOc1c(CNCCCCCCNCc2ccc3ccccc3c2OCCCC)ccc2ccccc12.CS(=O)(=O)O,96,89,99
CN(C)CCCNc1ncnc2c1[nH]c1ccc(Cl)cc12,99,3,2
CC(C)NC[C@@H](O)[C@H](Cc1ccccc1)NC(=O)c1cc2c3c(c1)c(C(C)C)cn3CCS(=O)(=O)N2C.O=CO,98,99,5
CC(=O)c1cccc2c(NC(=O)Nc3ccc4nccc(N5CCN(C)CC5)c4c3)cccc12.Cl,99,94,13
COc1ccc(-c2cccc(NC(=O)c3cccc(C#N)c3)c2)cc1CN(C)CCN(C)C.O=C(O)C(F)(F)F,99,21,0
CCCCN(CCCC)CCNC(=O)c1ccc(-c2nc3cc(Cl)ccc3[nH]2)c(OCC)c1,100,80,0
CCN(CC)CCN(Cc1ccc(-c2ccc(C(F)(F)F)cc2)cc1)C(=O)Cn1c(CCc2c(F)cccc2F)nc(=O)c2ccccc21.O=C(O)C(O)C(O)C(=O)O,100,61,36
